Laboratory results taken from PubChem BioAssay (EPA / NIEHS).
Records with an inconclusive call do not appear. Active and inactive are the calls of the source. How the source made its calls, unless noted: active means hit-call score of the fitted dose curve at least 0.9, where 1 is the maximum; inactive means score below 0.9.

Columns and labels:
[1] = biological target: Retinoic acid receptor RXR-alpha (Homo sapiens) (UniProt P19793); assay: ATG_RXRa_TRANS: Attagene TRANS-FACTORIAL HepG2 Assay for human Retinoid X Receptor alpha (RXRa) (AID 2283012; active means hit-call score of the fitted dose curve at least 0.9, where 1 is the maximum)
Procedure, shortened: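 Measures exogenous chimeric NR-GAL4 activity in transfected HepG2 liver cells after 24 h of dosing. Induced reporter mRNA was detected by RT-PCR with capillary electrophoresis, and gain of signal was analysed against DMSO.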

[2] = biological target: human Thyroid Receptor alpha (THRa1), THRA (gene 7067) (UniProt P10827); assay: ATG_THRa1_TRANS: Attagene TRANS-FACTORIAL HepG2 Assay for human Thyroid Receptor alpha (THRa1) (AID 2283014; active means hit-call score of the fitted dose curve at least 0.9, where 1 is the maximum)
Procedure, shortened: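 HepG2 cells transiently transfected with multiplexed GAL4-UAS reporter units for exogenous chimeric THRa1-Gal4; reporter mRNA measured 24 h after dosing by RT-PCR, 6-FAM labelling, HpaI digestion and capillary electrophoresis. Gain-of-signal fitted versus DMSO baseline.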

[3] = read-out: E-selectin (Homo sapiens) (UniProt P16581); assay: BSK_3C_Eselectin: BioMAP Diversity Plus: 3C Assay for Eselectin Biomarker Activity (AID 2283015); settings: primary human endothelial cells (HUVEC); actives raise or lower the signal
Procedure, shortened: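 Primary human umbilical vein endothelial cells (3C system) were dosed with chemical and cell-surface E-selectin measured by ELISA 24 h later. Bidirectional curve fitting used DMSO as negative control and baseline.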

[4] = read-out: Interleukin-1 alpha (IL1a), IL1A (gene 3552); assay: BSK_BE3C_IL1a: BioMAP Diversity Plus: BE3C Assay for Interleukin-1 alpha (IL1a) Biomarker Activity (AID 2283016); settings: primary human bronchial epithelial cells; actives raise or lower the signal
Procedure, shortened: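 Signal from IL-1a ELISA, taken 24 h after chemical dosing of human bronchial epithelial cells, is compared with DMSO as baseline using bidirectional curve fitting.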

[5] = read-out: Monocyte Chemoattractant Protein-1 (MCP1), CCL2 (gene 6347); assay: BSK_3C_MCP1: BioMAP Diversity Plus: 3C Assay for Monocyte Chemoattractant Protein-1 (MCP1) Biomarker Activity (AID 2283017); settings: primary human endothelial cells (HUVEC); actives raise or lower the signal
Procedure, shortened: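 Primary human umbilical vein endothelial cells (3C system) were exposed to test chemical for 24 h, after which MCP-1 was quantified by ELISA. Activity was fitted bidirectionally against DMSO as negative control and baseline.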

[6] = read-out: Monocyte Chemoattractant Protein-1 (MCP1), CCL2 (gene 6347); assay: BSK_4H_MCP1: BioMAP Diversity Plus: 4H Assay for Monocyte Chemoattractant Protein-1 (MCP1) Biomarker Activity (AID 2283018); settings: primary human endothelial cells (HUVEC); actives raise or lower the signal
Procedure, shortened: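 Endothelial cells from umbilical vein were treated with test chemical, then after 24 h MCP-1 levels were quantified by ELISA; endpoint values came from bidirectional fitting with DMSO as baseline of activity.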

[7] = read-out: Human Leukocyte Antigen - DR isotype (HLADR), HLA-DRA (gene 3122); assay: BSK_3C_HLADR: BioMAP Diversity Plus: 3C Assay for Human Leukocyte Antigen - DR isotype (HLADR) Biomarker Activity (AID 2283019); settings: primary human endothelial cells (HUVEC); actives raise or lower the signal
Procedure, shortened: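 Primary human umbilical vein endothelial cells (3C system) were dosed with compound and cell-surface HLA-DR was quantified by ELISA at 24 h. Activity was fitted bidirectionally against DMSO as negative control and baseline.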

[8] = read-out: Interleukin-8 (IL8), CXCL8 (gene 3576); assay: BSK_3C_IL8: BioMAP Diversity Plus: 3C Assay for Interleukin-8 (IL8) Biomarker Activity (AID 2283020); settings: primary human endothelial cells (HUVEC); actives raise or lower the signal
Procedure, shortened: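 Endothelial primary cells of human umbilical vein origin are dosed with chemical; after 24 h the IL-8 biomarker is measured by ELISA, and concentration–response is fitted in both directions versus DMSO.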

[9] = read-out: Monokine induced gamma interferon (MIG), CXCL9 (gene 4283); assay: BSK_3C_MIG: BioMAP Diversity Plus: 3C Assay for Monokine induced gamma interferon (MIG) Biomarker Activity (AID 2283021); settings: primary human endothelial cells (HUVEC); actives raise or lower the signal;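 on AC50: MIG protein level measured by immunoassay in the treated endothelial cultures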
Procedure, shortened: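 Endothelial primary cells (human umbilical vein) are dosed with test chemical in the 3C system. MIG levels are measured by ELISA at 24 h and fitted in both directions relative to DMSO.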

[10] = biological target: human Retinoid X Receptor beta (RXRb), RXRB (gene 6257) (UniProt P28702); assay: ATG_RXRb_TRANS: Attagene TRANS-FACTORIAL HepG2 Assay for human Retinoid X Receptor beta (RXRb) (AID 2283013; active means hit-call score of the fitted dose curve at least 0.9, where 1 is the maximum)
Procedure, shortened: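 Chimeric receptor-Gal4 activity was assessed in transiently transfected human HepG2 cells after 24 h exposure. Transcripts from GAL4-UAS reporters were quantified by fluorescent RT-PCR and capillary electrophoresis, with DMSO as negative control and baseline.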

Measured: AC50

Sequence of Retinoic acid receptor RXR-alpha (Homo sapiens) (P19793 whole entry, looked up, the tested form may be a part): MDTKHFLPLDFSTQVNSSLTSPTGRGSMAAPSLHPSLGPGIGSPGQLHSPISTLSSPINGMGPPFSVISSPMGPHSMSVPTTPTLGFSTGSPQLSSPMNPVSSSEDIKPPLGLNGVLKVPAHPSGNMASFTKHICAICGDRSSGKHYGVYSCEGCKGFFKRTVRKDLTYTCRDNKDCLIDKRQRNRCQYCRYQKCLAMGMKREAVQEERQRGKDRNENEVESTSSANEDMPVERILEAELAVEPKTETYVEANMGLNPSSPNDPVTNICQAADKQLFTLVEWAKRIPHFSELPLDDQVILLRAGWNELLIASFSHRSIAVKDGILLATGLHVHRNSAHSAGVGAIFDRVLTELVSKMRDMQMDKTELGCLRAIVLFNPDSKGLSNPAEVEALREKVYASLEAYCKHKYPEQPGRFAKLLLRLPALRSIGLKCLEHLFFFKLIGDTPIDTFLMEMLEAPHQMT
Sequence of human Retinoid X Receptor beta (RXRb), RXRB (gene 6257) (P28702 whole entry, looked up, the tested form may be a part): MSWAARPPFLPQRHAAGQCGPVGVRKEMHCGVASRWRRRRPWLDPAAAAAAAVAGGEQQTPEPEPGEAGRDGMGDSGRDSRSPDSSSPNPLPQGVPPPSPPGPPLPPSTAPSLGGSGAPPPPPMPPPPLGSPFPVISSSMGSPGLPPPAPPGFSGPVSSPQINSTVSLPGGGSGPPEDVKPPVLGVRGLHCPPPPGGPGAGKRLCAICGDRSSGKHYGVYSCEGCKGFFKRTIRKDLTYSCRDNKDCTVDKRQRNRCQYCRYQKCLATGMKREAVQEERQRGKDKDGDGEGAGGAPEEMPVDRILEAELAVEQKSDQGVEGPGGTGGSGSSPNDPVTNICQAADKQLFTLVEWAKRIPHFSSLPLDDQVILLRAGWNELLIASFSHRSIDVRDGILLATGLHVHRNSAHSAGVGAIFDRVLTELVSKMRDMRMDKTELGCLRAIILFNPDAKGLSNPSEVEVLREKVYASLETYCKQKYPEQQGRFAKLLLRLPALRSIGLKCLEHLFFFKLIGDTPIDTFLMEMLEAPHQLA
Sequence of E-selectin (Homo sapiens) (P16581 whole entry, looked up): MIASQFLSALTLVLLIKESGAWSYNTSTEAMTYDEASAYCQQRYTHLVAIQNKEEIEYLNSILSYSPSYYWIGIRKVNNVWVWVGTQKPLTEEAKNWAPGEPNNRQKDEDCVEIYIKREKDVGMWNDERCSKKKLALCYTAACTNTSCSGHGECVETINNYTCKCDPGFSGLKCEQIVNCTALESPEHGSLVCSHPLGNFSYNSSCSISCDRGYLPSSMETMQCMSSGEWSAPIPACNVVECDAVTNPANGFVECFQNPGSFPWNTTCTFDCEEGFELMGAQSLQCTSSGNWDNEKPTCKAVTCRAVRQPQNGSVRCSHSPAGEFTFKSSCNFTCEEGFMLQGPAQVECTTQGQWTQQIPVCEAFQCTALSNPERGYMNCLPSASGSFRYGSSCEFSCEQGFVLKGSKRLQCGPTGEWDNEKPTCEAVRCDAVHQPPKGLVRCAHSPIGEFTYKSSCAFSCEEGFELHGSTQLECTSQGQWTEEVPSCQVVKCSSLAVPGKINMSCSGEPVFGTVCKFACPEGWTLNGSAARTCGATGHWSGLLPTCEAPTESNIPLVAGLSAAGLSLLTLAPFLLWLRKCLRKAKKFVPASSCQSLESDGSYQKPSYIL
Sequence of human Thyroid Receptor alpha (THRa1), THRA (gene 7067) (P10827 whole entry, looked up, the tested form may be a part): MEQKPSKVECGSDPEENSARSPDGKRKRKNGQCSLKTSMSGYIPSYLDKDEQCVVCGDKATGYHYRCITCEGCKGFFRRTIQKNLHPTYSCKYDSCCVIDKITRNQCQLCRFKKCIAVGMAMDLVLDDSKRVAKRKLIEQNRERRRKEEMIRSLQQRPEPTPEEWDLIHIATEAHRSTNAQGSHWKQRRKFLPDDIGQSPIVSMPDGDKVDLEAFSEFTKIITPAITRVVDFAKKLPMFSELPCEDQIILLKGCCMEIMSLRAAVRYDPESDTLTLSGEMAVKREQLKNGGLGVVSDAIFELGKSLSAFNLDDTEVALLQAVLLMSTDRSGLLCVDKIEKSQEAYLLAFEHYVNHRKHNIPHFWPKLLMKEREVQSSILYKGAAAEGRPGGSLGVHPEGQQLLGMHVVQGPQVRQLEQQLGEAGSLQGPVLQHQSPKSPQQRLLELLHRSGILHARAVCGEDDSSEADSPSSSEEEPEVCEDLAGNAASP

CC(O)C(C)O (centres undefined)
inactive: [1] | [2]

COc1ccc(OC)c(OC)c1
inactive: [1] | [2]

CCC(=O)OCc1ccccc1
not listed: [10]
inactive: all other assays above

CC1COc2ccccc2N1C(=O)C(Cl)Cl (centres undefined)
active: [3] 20 µM | [4] 5.26 µM | [7] 7.04 µM
not listed: [10]
inactive: all other assays above

CC1=CCC2C(C1)C2(C)C (centres undefined)
inactive: [1] | [2]

CC(=O)[C@H]1CC[C@H]2[C@@H]3CC=C4C[C@@H](O)CC[C@]4(C)[C@H]3CC[C@]12C
not listed: [10]
inactive: all other assays above

CN(C)C(=N)N=C(N)N
inactive: [1] | [2]

C=COCCOCCOCCOC=C
inactive: [1] | [2]

O=c1[nH]nnc2ccccc12
inactive: [1] | [2]

CCCCCCCCC=O
not listed: [2] | [10]
inactive: all other assays above

CCCCCCCCCCCCCCCC(=O)OC[C@H](O)[C@H]1OC(=O)C(O)=C1O
inactive: [1] | [2]

OC[C@H]1O[C@H](O[C@]2(CCl)O[C@H](CCl)[C@@H](O)[C@@H]2O)[C@H](O)[C@@H](O)[C@H]1Cl
not listed: [10]
inactive: all other assays above

Cc1ccc2ccccc2n1
inactive: [1] | [2]

C=CCOc1nc(OCC=C)nc(OCC=C)n1
inactive: [1] | [2]

Cc1ccc(Nc2ccc(O)c3c2C(=O)c2ccccc2C3=O)cc1
not listed: [10]
inactive: all other assays above

CC(CN1c2ccccc2Sc2ccccc21)N(C)C (centres undefined)
inactive: [1] | [2]

Cc1cccc(C)c1[N+](=O)[O-]
inactive: [1] | [2]

CC(CCO)CCCC(C)(C)O (centres undefined)
inactive: [1] | [2]

O=C(Nc1ccccc1)c1cc([N+](=O)[O-])ccc1Cl
inactive: [1] | [2]

Nc1cc(N)cc(C(=O)O)c1
inactive: [1] | [2]

CC(C)=CCO
inactive: [1] | [2]

C=C(C)C(=O)NCCCN(C)C
inactive: [1] | [2]

C=CCOC(=O)CCC1CCCCC1
not listed: [10]
inactive: all other assays above

N#Cc1ccc(CC(=NNC(=O)Nc2ccc(OC(F)(F)F)cc2)c2cccc(C(F)(F)F)c2)cc1
not listed: [2] | [10]
inactive: all other assays above

CCO[Si](CCCS)(OCC)OCC
inactive: [1] | [2]

CC1(C)[C@@H]2CC[C@@]1(C)[C@H](O)C2
inactive: [1] | [2]

CC(C)Oc1ccccc1O
not listed: [10]
inactive: all other assays above

O=C(O)C[C@H](O)C[C@H](O)/C=C/c1c(C2CC2)nc2ccccc2c1-c1ccc(F)cc1
active: [4] 1.43 µM | [6] 0.551 µM
not listed: [10]
inactive: all other assays above

Cc1c(N(C)C)c(=O)n(-c2ccccc2)n1C
inactive: [1] | [2]

COc1cc2ncnc(Nc3cccc(Cl)c3)c2cc1OC
inactive: [1] | [2]

CCCCC/C=C/C=C/C=O
inactive: [1] | [2]
active: [3] 30.1 µM | [4] 20 µM | [5] 29.4 µM | [6] 36.3 µM | [7] 20 µM | [8] 31.8 µM | [9] 36.5 µM

c1ccc2[nH]ccc2c1
inactive: [1] | [2]

O=C(O)c1cccc([N+](=O)[O-])c1
inactive: [1] | [2]

Cc1ccc(C=O)s1
inactive: [1] | [2]

CC1=CCC(O)(C(C)C)CC1 (centres undefined)
inactive: [1] | [2]

CC(c1cc2ccccc2s1)N(O)C(N)=O (centres undefined)
inactive: [1] | [2]

COc1ccc(Cl)cc1C
inactive: [1] | [2]

COc1c(Cl)c(Cl)c(Cl)c(Cl)c1Cl
active: [1] 29.1 µM
inactive: [2]

CC(C#N)(CCC(=O)O)N=NC(C)(C#N)CCC(=O)O (centres undefined)
inactive: [10] | [2]

C/C=C(\C)C(=O)OCc1ccccc1
inactive: [10] | [2]

Nc1ccc(S(=O)(=O)O)c(N)c1
inactive: [10]

Clc1nc(C(Cl)(Cl)Cl)c(Cl)c(Cl)c1Cl
active: [10] 21.8 µM
inactive: [2]

CCCCCOC(=O)CCC
inactive: [10]

CC1=CC(=O)NS(=O)(=O)O1
inactive: [10] | [2]

CC(C)C(C)(C)C(C)(C)C(C)(C)S
inactive: [10]

CCCCCC(=O)OCCc1ccccc1
inactive: [10] | [2]
